PubChem BioAssay (EPA / NIEHS)
Values joined by “and” are separate entries in the source; they are usually repeats but may differ in a detail not shown here. Equal values may be shown once. Active and inactive are the calls of the source. How the source made its calls: active means hit-call score of the fitted dose curve at least 0.9, where 1 is the maximum; inactive means score below 0.9.

What was measured:
Conditions in all cases: mRNA level, 48 h; actives raise or lower the signal
[1] = read-out: JUN Transcription Factor, JUN (gene 3725); experiment: LTEA_HepaRG_JUN: Life Technologies and Expression Analysis (LTEA) Assay for JUN Transcription Factor using HepaRG (AID 2283513)
Method in brief: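 Human HepaRG liver cells receive test chemicals in 0.5% DMSO for 48 h across an eight-point range topping at 100 uM. Expression changes in JUN are scored in both directions against the DMSO vehicle.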

[2] = read-out: Lipase C (LIPC), LIPC (gene 3990); experiment: LTEA_HepaRG_LIPC: Life Technologies and Expression Analysis (LTEA) Assay for Lipase C (LIPC) using HepaRG (AID 2283514)
Method in brief: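 Read-out is LIPC transcript level by TaqMan qRT-PCR, normalized to three housekeeping genes, after 48 h chemical treatment of human HepaRG liver cells. Curves span eight concentrations topping at 100 uM; activity in either direction scored relative to 0.5% DMSO.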

[3] = read-out: Lipoprotein lipase (LPL), LPL (gene 4023); experiment: LTEA_HepaRG_LPL: Life Technologies and Expression Analysis (LTEA) Assay for Lipoprotein lipase (LPL) using HepaRG (AID 2283515)
Method in brief: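 Read-out is LPL transcript level by qRT-PCR, normalized to three housekeeping genes and fitted bidirectionally against the DMSO control. Human HepaRG cells received chemicals for 48 h at up to 100 uM.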

[4] = read-out: MicroRNA 122 (MIR122), gene 406906; experiment: LTEA_HepaRG_MIR122: Life Technologies and Expression Analysis (LTEA) Assay for MicroRNA 122 (MIR122) using HepaRG (AID 2283516); further: the transcript read is the microRNA miR-122
Method in brief: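 HepaRG, 48 h exposure, 8-pt half-log from 100 uM, 0.5% DMSO; TaqMan qRT-PCR; bidirectional fit vs DMSO.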

[5] = read-out: matrix metalloproteinase-10 (MMP10), MMP10 (gene 4319); experiment: LTEA_HepaRG_MMP10: Life Technologies and Expression Analysis (LTEA) Assay for matrix metalloproteinase-10 (MMP10) using HepaRG (AID 2283517)
Method in brief: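 Gain or loss of MMP10 mRNA is fitted relative to the 0.5% DMSO vehicle. The human hepatic line HepaRG receives a 48-hour serum-free exposure, in duplicate, with a maximum concentration of 100 uM.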

[6] = read-out: MYC, MYC (gene 4609); experiment: LTEA_HepaRG_MYC: Life Technologies and Expression Analysis (LTEA) Assay for MYC using HepaRG (AID 2283518)
Method in brief: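 Differentiated HepaRG cells exposed 48 h in serum-free induction medium to 8 concentrations (top 100 uM, half-log steps; 0.5% DMSO), duplicate. MYC mRNA measured by Fluidigm qRT-PCR, normalized to ACTB, GAPDH, POLR2A; bidirectional fit versus DMSO.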

[7] = read-out: matrix metalloproteinase-3 (MMP3), MMP3 (gene 4314); experiment: LTEA_HepaRG_MMP3: Life Technologies and Expression Analysis (LTEA) Assay for matrix metalloproteinase-3 (MMP3) using HepaRG (AID 2283519)
Method in brief: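 HepaRG, human; 48 h dosing, 8 conc. (max 100 uM, half-log), duplicate, 0.5% DMSO. Readout: MMP3 transcript by Fluidigm TaqMan qRT-PCR, ACTB/GAPDH/POLR2A-normalised. Gain or loss fitted vs DMSO.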

[8] = read-out: Paternally Expressed 10 (PEG10), PEG10 (gene 23089); experiment: LTEA_HepaRG_PEG10: Life Technologies and Expression Analysis (LTEA) Assay for Paternally Expressed 10 (PEG10) using HepaRG (AID 2283520);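 on AC50: PEG10 transcript by qRT-PCR normalised to ACTB GAPDH and POLR2A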
Method in brief: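 Chemicals tested on HepaRG cells for 48 h, highest concentration 100 uM. PEG10 expression assessed by qRT-PCR relative to DMSO control.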

[9] = read-out: Phosphatase and tensin (PTEN), PTEN (gene 5728); experiment: LTEA_HepaRG_PTEN: Life Technologies and Expression Analysis (LTEA) Assay for Phosphatase and tensin (PTEN) using HepaRG (AID 2283523)
Method in brief: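 Read-out is PTEN transcript level by multiplexed TaqMan qRT-PCR after 48 h chemical treatment of human HepaRG cultures in serum-free induction medium. Concentrations spanned 100 uM downward in half-log steps, 0.5% DMSO throughout; activity fitted in both directions against vehicle.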

[10] = read-out: solute carrier (SLC22A1), SLC22A1 (gene 6580); experiment: LTEA_HepaRG_SLC22A1: Life Technologies and Expression Analysis (LTEA) Assay for solute carrier (SLC22A1) using HepaRG (AID 2283524)
Method in brief: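 HepaRG (human liver line), 48 h dosing in serum-free induction medium; 8 conc., half-log down from 100 uM, 0.5% DMSO vehicle, duplicates. Endpoint: SLC22A1 mRNA, qRT-PCR, housekeeping-normalized; gain/loss fit vs DMSO.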

[11] = read-out: Pyruvate Dehydrogenase Kinase 4 (PDK4), PDK4 (gene 5166); experiment: LTEA_HepaRG_PDK4: Life Technologies and Expression Analysis (LTEA) Assay for Pyruvate Dehydrogenase Kinase 4 (PDK4) using HepaRG (AID 2283525)
Method in brief: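 In this multiplexed human HepaRG expression assay, cells are treated 48 h with test chemicals across an eight-point range starting at 100 uM. PDK4 mRNA changes, normalized to ACTB/GAPDH/POLR2A, are fitted in both directions relative to vehicle.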

[12] = read-out: NAD(P)H dehydrogenase [quinone] 1 (NQO1), NQO1 (gene 1728); experiment: LTEA_HepaRG_NQO1: Life Technologies and Expression Analysis (LTEA) Assay for NAD(P)H dehydrogenase [quinone] 1 (NQO1) using HepaRG (AID 2283526)
Method in brief: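 Human HepaRG hepatic cells received chemicals for 48 h in serum-free induction medium with 0.5% DMSO, up to 100 uM. Expression was assessed by TaqMan qRT-PCR against housekeeping controls and fitted bidirectionally against DMSO.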

[13] = read-out: Nuclear factor erythroid 2-related factor 2 (Homo sapiens) (UniProt Q16236); experiment: LTEA_HepaRG_NFE2L2: Life Technologies and Expression Analysis (LTEA) Assay for Nuclear factor erythroid 2-related factor 2 (NFE2L2) Transcription Factor using HepaRG (AID 2283527)
Method in brief: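 Transcript level of NFE2L2 is the read-out, measured by microfluidic TaqMan qRT-PCR and normalized to three housekeeping genes. Human HepaRG cultures received test chemical for 48 h at up to 100 uM in half-log steps. Gain or loss of signal is fitted relative to 0.5% DMSO.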

[14] = read-out: succinate dehydrogenase complex iron sulfur subunit B (SDHB), SDHB (gene 6390); experiment: LTEA_HepaRG_SDHB: Life Technologies and Expression Analysis (LTEA) Assay for succinate dehydrogenase complex iron sulfur subunit B (SDHB) using HepaRG (AID 2283528)
Method in brief: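 SDHB transcript level read by TaqMan qRT-PCR, housekeeping-normalised (ACTB, GAPDH, POLR2A), after 48 h chemical treatment of plated HepaRG cells; eight concentrations top 100 uM, half-log steps, 0.5% DMSO, duplicates; fitted both directions against DMSO.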

[15] = read-out: Signal transducer and activator of transcription 3 (Homo sapiens) (UniProt P40763); experiment: LTEA_HepaRG_STAT3: Life Technologies and Expression Analysis (LTEA) Assay for Signal transducer and activator of transcription (STAT3) using HepaRG (AID 2283529)
Method in brief: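 Read-out is STAT3 mRNA level by qRT-PCR, normalized to three housekeeping genes, in human HepaRG liver cells treated for 48 h. Concentrations ran from 100 uM downward in half-log steps; curves were fitted for gain or loss relative to 0.5% DMSO.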

[16] = read-out: sulfotransferase 2A1 (SULT2A1), SULT2A1 (gene 6822); experiment: LTEA_HepaRG_SULT2A1: Life Technologies and Expression Analysis (LTEA) Assay for sulfotransferase 2A1 (SULT2A1) using HepaRG (AID 2283531)
Method in brief: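 HepaRG human liver cells, 48 h exposure in serum-free induction medium to 8 half-log concentrations topping at 100 µM (0.5% DMSO), duplicate wells. SULT2A1 mRNA measured by TaqMan qRT-PCR, normalized to ACTB/GAPDH/POLR2A; bidirectional fit against DMSO.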

[17] = read-out: Transforming Growth Factor (TGFA), TGFA (gene 7039); experiment: LTEA_HepaRG_TGFA: Life Technologies and Expression Analysis (LTEA) Assay for Transforming Growth Factor (TGFA) using HepaRG (AID 2283532)
Method in brief: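 HepaRG (human liver line), 48 h exposure, 8 conc. half-log down from 100 uM, 0.5% DMSO vehicle, duplicates; serum-free induction medium. TGFA mRNA by TaqMan qRT-PCR, ACTB/GAPDH/POLR2A normalization; gain/loss fit vs DMSO.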

[18] = read-out: Nuclear factor NF-kappa-B p105 subunit (Homo sapiens) (UniProt P19838); experiment: LTEA_HepaRG_NFKB1: Life Technologies and Expression Analysis (LTEA) Assay for Nuclear Factor Kappa B Subunit 1 (NFKB1) using HepaRG (AID 2283521)
Method in brief: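 NFKB1 transcript was measured by TaqMan qRT-PCR on Fluidigm arrays, normalised to three housekeeping genes and fitted in both directions against 0.5% DMSO. HepaRG cells were dosed in duplicate for 48 h in serum-free induction medium, eight half-log steps from 100 uM.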

[19] = read-out: solute carrier (SLCO1B1), SLCO1B1 (gene 10599); experiment: LTEA_HepaRG_SLCO1B1: Life Technologies and Expression Analysis (LTEA) Assay for solute carrier (SLCO1B1) using HepaRG (AID 2283530)
Method in brief: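 Differentiated human HepaRG cells were exposed for 48 h in serum-free induction medium to eight half-log concentrations, top 100 uM, in 0.5% DMSO. SLCO1B1 mRNA was measured by qRT-PCR, normalized to ACTB, GAPDH and POLR2A, and fitted bidirectionally against DMSO.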

Measured: AC50

Signal transducer and activator of transcription 3 (Homo sapiens), sequence (P40763 whole entry, looked up): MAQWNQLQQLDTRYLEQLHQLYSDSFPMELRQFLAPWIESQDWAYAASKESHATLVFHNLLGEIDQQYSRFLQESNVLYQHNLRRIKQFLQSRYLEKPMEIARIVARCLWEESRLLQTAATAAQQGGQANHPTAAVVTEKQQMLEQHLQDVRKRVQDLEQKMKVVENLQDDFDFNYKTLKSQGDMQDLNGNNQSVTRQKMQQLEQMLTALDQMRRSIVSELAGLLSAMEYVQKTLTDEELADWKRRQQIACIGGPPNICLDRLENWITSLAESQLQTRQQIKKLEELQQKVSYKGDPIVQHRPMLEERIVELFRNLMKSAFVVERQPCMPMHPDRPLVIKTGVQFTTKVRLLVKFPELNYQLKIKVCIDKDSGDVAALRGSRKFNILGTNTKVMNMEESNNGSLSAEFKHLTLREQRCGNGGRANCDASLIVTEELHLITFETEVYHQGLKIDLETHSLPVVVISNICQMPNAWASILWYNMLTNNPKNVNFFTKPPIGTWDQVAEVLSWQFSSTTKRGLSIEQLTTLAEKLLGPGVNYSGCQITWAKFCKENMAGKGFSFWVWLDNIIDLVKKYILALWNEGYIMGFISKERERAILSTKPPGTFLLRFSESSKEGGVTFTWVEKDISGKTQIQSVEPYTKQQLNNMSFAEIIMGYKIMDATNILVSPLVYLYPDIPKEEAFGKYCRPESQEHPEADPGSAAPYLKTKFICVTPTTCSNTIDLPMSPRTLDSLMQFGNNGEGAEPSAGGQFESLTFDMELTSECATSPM
Nuclear factor NF-kappa-B p105 subunit (Homo sapiens), sequence (P19838 whole entry, looked up): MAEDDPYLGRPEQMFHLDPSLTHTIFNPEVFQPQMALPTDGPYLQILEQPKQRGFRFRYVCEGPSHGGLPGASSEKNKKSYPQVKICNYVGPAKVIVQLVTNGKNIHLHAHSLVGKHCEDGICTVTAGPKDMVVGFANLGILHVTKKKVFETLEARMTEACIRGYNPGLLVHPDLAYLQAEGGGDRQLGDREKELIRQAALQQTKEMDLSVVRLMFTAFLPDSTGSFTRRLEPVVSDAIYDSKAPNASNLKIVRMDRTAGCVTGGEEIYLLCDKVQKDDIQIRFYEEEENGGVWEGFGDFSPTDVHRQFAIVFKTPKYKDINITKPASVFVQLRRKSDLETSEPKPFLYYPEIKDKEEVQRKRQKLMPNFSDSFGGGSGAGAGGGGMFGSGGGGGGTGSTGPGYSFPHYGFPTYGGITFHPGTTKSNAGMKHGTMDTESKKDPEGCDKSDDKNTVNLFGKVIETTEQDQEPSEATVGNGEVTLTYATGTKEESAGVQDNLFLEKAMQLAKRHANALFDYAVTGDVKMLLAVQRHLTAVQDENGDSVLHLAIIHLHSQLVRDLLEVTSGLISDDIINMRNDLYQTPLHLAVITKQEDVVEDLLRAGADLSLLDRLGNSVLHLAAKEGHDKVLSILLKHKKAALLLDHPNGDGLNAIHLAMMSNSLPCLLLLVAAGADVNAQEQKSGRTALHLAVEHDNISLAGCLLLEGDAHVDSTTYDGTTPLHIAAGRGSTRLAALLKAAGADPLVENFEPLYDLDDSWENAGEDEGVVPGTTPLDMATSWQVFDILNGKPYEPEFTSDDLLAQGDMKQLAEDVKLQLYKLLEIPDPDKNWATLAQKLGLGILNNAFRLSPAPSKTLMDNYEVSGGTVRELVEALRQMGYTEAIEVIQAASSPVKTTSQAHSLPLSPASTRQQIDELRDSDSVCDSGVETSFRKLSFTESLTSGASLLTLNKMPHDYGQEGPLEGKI
Nuclear factor erythroid 2-related factor 2 (Homo sapiens), sequence (Q16236 whole entry, looked up): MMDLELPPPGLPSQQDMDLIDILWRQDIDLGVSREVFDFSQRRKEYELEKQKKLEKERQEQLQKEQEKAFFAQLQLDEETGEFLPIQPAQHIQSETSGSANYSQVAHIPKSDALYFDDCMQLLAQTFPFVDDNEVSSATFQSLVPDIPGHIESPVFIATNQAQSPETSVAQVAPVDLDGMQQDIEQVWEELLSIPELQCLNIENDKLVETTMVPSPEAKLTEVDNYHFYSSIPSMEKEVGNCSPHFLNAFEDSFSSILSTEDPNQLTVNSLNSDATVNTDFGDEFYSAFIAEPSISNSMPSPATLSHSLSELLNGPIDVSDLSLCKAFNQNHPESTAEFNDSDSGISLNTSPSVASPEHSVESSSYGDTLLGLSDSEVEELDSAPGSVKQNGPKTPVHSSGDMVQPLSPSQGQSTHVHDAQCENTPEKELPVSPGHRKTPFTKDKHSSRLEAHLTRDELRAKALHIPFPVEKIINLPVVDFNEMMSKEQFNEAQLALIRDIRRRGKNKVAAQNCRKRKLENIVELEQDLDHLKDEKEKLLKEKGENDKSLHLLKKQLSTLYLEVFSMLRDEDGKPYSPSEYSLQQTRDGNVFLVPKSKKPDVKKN

CCC(C)Nc1c([N+](=O)[O-])cc(C(C)(C)C)cc1[N+](=O)[O-] (configuration not stated)
active: [8] 29.9 µM
not listed: [18] | [19]
inactive: all other assays above

CCC(C)(C)C(=O)OC1=C(c2ccc(Cl)cc2Cl)C(=O)OC12CCCCC2
active: [3] 40.8 µM
not listed: [19]
inactive: all other assays above

O=C(O)C(F)(F)C(F)(F)C(F)(F)C(F)(F)C(F)(F)C(F)(F)C(F)(F)F
active: [11] 26.9 µM and 21.7 µM
not listed: [19]
inactive: all other assays above

CCN(CC)C(=O)SCc1ccc(Cl)cc1
not listed: [19]
inactive: all other assays above

CNC(=O)Oc1ccccc1OC(C)C
not listed: [19]
inactive: all other assays above

CCCN(CCOc1c(Cl)cc(Cl)cc1Cl)C(=O)n1ccnc1
inactive: [12] | [15]
active: [1] 50 µM | [2] 44.3 µM | [3] 25.7 µM | [4] 11.7 µM | [5] 57.8 µM | [6] 39.5 µM | [7] 80.2 µM | [8] 6.24 µM | [9] 79.1 µM | [10] 29.5 µM | [11] 30.8 µM | [13] 29.9 µM | [14] 12.1 µM | [16] 34.9 µM | [17] 50 µM

CNC(=O)CSP(=S)(OC)OC
not listed: [18]
inactive: all other assays above

CC1(c2ccc(Oc3ccccc3)cc2)OC(=O)N(Nc2ccccc2)C1=O (configuration not stated)
inactive: [9] | [14]
active: [1] 33.5 µM | [2] 21.5 µM | [3] 12.3 µM | [4] 10.6 µM | [5] 26.1 µM | [6] 10.2 µM | [7] 10.6 µM | [8] 6.47 µM | [10] 13.5 µM | [11] 32.1 µM | [12] 50.2 µM | [13] 23 µM | [15] 50.2 µM | [16] 32.5 µM | [17] 8.82 µM

ClC1C(Cl)C(Cl)C(Cl)C(Cl)C1Cl (configuration not stated)
active: [8] 4.25 µM and 27.6 µM
not listed: [19]
inactive: all other assays above

COP(=O)(OC)OC=C(Cl)Cl
not listed: [19]
inactive: all other assays above

N#Cc1c(Cl)c(Cl)c(Cl)c(C#N)c1Cl
inactive: [1] | [8] | [12] | [13] | [14] | [15] | [16] | [17]
active: [2] 50 µM | [3] 18 µM | [4] 90.9 µM | [5] 15.6 µM | [6] 50 µM | [7] 21 µM | [9] 68.7 µM | [10] 61.5 µM | [11] 75.6 µM

COc1nn(CSP(=S)(OC)OC)c(=O)s1
not listed: [19]
inactive: all other assays above
